# Measured values from PubChem BioAssay (NCATS).
# Records with an inconclusive call do not appear. A number with no mark means an inactive call. The source made the active and inactive calls. The call rests on the fitted dose curve; in most records, active means well fitted inhibition curve with a large enough effect; inconclusive means small, poorly fitted or top-dose-only effect; inactive means flat fitted curve, though single readings scatter.
# Molecular target: Calcium and integrin-binding protein 1 (Homo sapiens) (UniProt Q99828)
# Sequence (Q99828 whole entry, looked up): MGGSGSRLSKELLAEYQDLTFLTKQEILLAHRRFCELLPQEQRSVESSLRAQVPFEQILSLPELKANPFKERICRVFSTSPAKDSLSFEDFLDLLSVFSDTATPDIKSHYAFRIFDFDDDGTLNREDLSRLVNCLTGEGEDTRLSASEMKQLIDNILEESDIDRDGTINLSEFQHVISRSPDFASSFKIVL
# Test: Primary qHTS for Identification of Calcium Integrin Binding Protein 1 (CIB1) Competitor (AID 1508620);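 further: GST tagged CIB1 binding a fluorescein labelled alphaIIb integrin peptide tracer; top concentration of the series differs between compounds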
# Settings: CIB1-GST / FITC-alphaIIb peptide fluorescence polarization; series mostly up to 57.7 µM; activity change, negative = inhibition: at the top concentration
# How it was run: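 Fluorescence polarization competition: CIB1-GST (1 uM final) preincubated with compound 15 min at room temperature, then FITC-labeled alphaIIb peptide (100 nM final) added for another 15 min. Polarization read at Ex 480/Em 540.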
# On the % scale 0 is the no-effect control and ±100 the full control effect.
Compound,"activity change, negative = inhibition",Potency
COC(=O)c1ccc(O[C@@H]2O[C@H](CO)[C@@H](O)[C@H](O)[C@H]2O)c(OC)c1,0.173%,
OCCc1ccc(O[C@@H]2O[C@H](CO)[C@@H](O)[C@H](O)[C@H]2O)c(O)c1,1.65%,
C[C@@H]1O[C@@H](O[C@H]2[C@H](OC(=O)[C@]34CCC(C)(C)C[C@H]3C3=CCC5[C@@]6(C)C[C@H](O)[C@H](O[C@@H]7O[C@H](CO[C@@H]8OC[C@H](O)[C@H](O)[C@H]8O)[C@@H](O)[C@H](O)[C@H]7O)C(C)(C)C6CC[C@@]5(C)[C@]3(C)C[C@H]4O)OC[C@@H](O)[C@@H]2O)[C@H](O)[C@H](O[C@@H]2OC[C@](O)(CO)[C@H]2O)[C@H]1O[C@@H]1OC[C@H](O)[C@H](O[C@@H]2OC[C@@H](O)[C@H](O)[C@H]2O)[C@H]1O (stereo partly drawn),1.69% [at 12.4 µM],
O=C(NN1CCCCC1)c1nn(-c2ccc(Cl)cc2Cl)c(-c2ccc(C#Cc3ccc(C(F)(F)F)cc3)s2)c1CNS(=O)(=O)N1CCCC1,3.06% [at 114 µM],
C[C@@H]1O[C@@H](O[C@H]2[C@H](O[C@H]3[C@H](O[C@H]4CC[C@@]5(C)C(CC[C@]6(C)C5CC=C5[C@@H]7CC(C)(C(=O)O)C[C@@H](O)[C@]7(C)CC[C@]56C)[C@@]4(C)CO)O[C@H](C(=O)O)[C@@H](O)[C@@H]3O)O[C@H](CO)[C@H](O)[C@@H]2O)[C@H](O)[C@H](O)[C@H]1O (stereo partly drawn),-1.51% [at 30.2 µM],
CCC[C@@H]1C[C@@H](C(=O)N[C@@H]([C@H]2O[C@H](SC)[C@H](O)[C@@H](O)[C@@H]2O)[C@@H](C)O)N(C)C1,4.43% [at 114 µM],
CC1NC(=O)C(Cc2c[nH]c3ccccc23)NC1=O (stereo not drawn),-4.49% [at 114 µM],
C[C@@H]1CC[C@]2(C(=O)O)CC[C@]3(C)C(=CCC4[C@]5(C)C(CC[C@]43C)C(C)(C)[C@@H](O)[C@H](O)[C@@H]5O)C2[C@]1(C)O (stereo partly drawn),-2.24%,
O=C(/C=C/c1ccc(O)cc1)OCC1=C[C@@H](O)[C@@H]2C=CO[C@@H](O[C@@H]3O[C@H](CO)[C@@H](O)[C@H](O)[C@H]3O)[C@H]12,4.5%,
CC1(C(=O)O)CCCC2(C)C1CCC13CC(CCC21)C1(CO)OC31 (stereo not drawn),5.47%,
CC1(C)CC2C3=CCC4C5(C)CCC(OC6OC(CO)C(O)C(OC7OC(CO)C(O)C(OC8OC(CO)C(O)C(OC9OC(COC%10OC(CO)C(O)C(O)C%10O)C(O)C(O)C9O)C8O)C7O)C6O)C(C)(C)C5CCC4(C)C3(C)CCC2(C(=O)O)CC1O (stereo not drawn),1.69% [at 12.4 µM],
OC[C@H]1O[C@@H](n2cnc3c(NCc4ccc(O)cc4)ncnc32)[C@H](O)[C@@H]1O,1.03% [at 114 µM],
CCOC(=O)c1ccnc(CNCC(=O)N(CC)CCN(C)C)c1,-10.4% [at 114 µM],
O=C(O)c1ccc(CCCc2ccc(OCCc3ccc(F)cc3)cc2)o1,-11.2% [at 114 µM],
COc1cc(/C=C/C(=O)O[C@H]2[C@H](OC(=O)/C=C/c3cc(OC)c(O)c(OC)c3)O[C@H](CO[C@@H]3O[C@H](CO)[C@@H](O)[C@H](O)[C@H]3O)[C@@H](O)[C@@H]2O)ccc1O,1.99% [at 30.2 µM],
O=C(/C=C/c1ccc(O)cc1)OC[C@]12O[C@H]1[C@@H](O)[C@@H]1C=CO[C@@H](O[C@@H]3O[C@H](CO)[C@@H](O)[C@H](O)[C@H]3O)[C@@H]12,1.29%,
C[C@@H]1C[C@H](O)/C=C/[C@H](O)[C@@H](O)CC(=O)O1,4.42% [at 114 µM],
CC1(C)O[C@@]2(C)CC[C@@H]1C[C@@H]2OC1OC(CO)C(O)C(O)C1O (stereo partly drawn),-1.66%,
CC(=O)O[C@H]1[C@H](Oc2ccccc2COC(=O)C2(O)C=CCCC2=O)O[C@H](CO)[C@@H](O)[C@@H]1O (stereo partly drawn),0.362%,

Compound,"activity change, negative = inhibition",Potency
C[C@@H]1C[C@H](O[C@@H]2O[C@H](CO[C@@H]3OC[C@](O)(CO)[C@H]3O)[C@@H](O)[C@H](O)[C@H]2O)CC(C)(C)[C@H]1/C=C/[C@@H](C)O,-0.584%,
COc1cc(O[C@@H]2O[C@H](CO)[C@@H](O)[C@H](O)[C@H]2O)c(CCC(=O)OC[C@H]2O[C@@H](Oc3cc(OC)c(C4OC(=O)C(C)(O)C4O)cc3CCC(=O)O)[C@H](O)[C@@H](O)[C@@H]2O)cc1C1OC(=O)C(C)(O)C1O (stereo partly drawn),0.801% [at 30.2 µM],
C=CCc1ccc(O[C@@H]2O[C@H](CO)[C@@H](O)[C@H](O)[C@H]2O)c(OC)c1,0.572%,
C=C1[C@@H]2CC[C@@]3(C)[C@H](c4ccoc4)OC(=O)C[C@]13O[C@H]1CC(=O)C(C)(C)[C@H](CC(=O)OC)[C@]12C,0.208%,
CC(C)[C@H]1CCC(CO)=C[C@@H]1/C=C(\CO)C(=O)O,-0.828% [at 114 µM],
CC1(CO)CC2C(O)C(=O)C3(CO)CC3(C)C2C1 (stereo not drawn),2.61% [at 114 µM],
CC(=C/C(=O)O)/C=C/[C@]1(O)[C@@]2(C)CO[C@]1(C)C[C@H](O[C@@H]1O[C@H](CO)[C@@H](O)[C@H](O)[C@H]1O)C2,3.29%,
CC1CCC2(C(=O)OC3OC(CO)C(O)C(O)C3O)CCC3(C)C(=CCC4C5(C)CC(O)C(O)C(C)(C(=O)O)C5CCC43C)C2C1(C)O (stereo not drawn),4.06% [at 30.2 µM],
NC1CCC(N[C@@H]2C[C@H]2c2ccccc2)CC1 (stereo partly drawn),,inactive
C(#Cc1cccc(CN2CCOCC2)c1)CCN1CCCCC1,-1.75% [at 114 µM],
C=C(C)[C@@H](C)[C@H]1O[C@]23C[C@]4(CO2)C(CCC2[C@@]5(C)CC[C@H](O[C@@H]6OC[C@H](O)[C@H](O[C@@H]7O[C@H](CO)[C@@H](O)[C@H](O)[C@H]7O)[C@H]6O[C@@H]6O[C@@H](CO)[C@H](O)[C@H]6O)C(C)(C)C5CC[C@]24C)C3[C@@](C)(O)[C@@H]1OC(C)=O (stereo partly drawn),1.33% [at 30.2 µM],
C=C1CCC2C(C)(CO[C@@H]3O[C@H](CO)[C@@H](O)[C@H](O)[C@H]3O)C(O)CCC2(C)C1C(=O)CC1=CCOC1=O (stereo partly drawn),0.0919%,
C=C[C@H]1[C@H](O[C@@H]2O[C@H](CO)[C@@H](O)[C@H](O)[C@H]2O)OC=C(C(=O)OC)[C@H]1C[C@@H]1N[C@H](C(=O)O)Cc2c1[nH]c1ccccc21,-15.3%,
CN[C@@H]1[C@@H](O)[C@@H](O[C@@H]2[C@@H](O)[C@H](O[C@H]3O[C@H](CN)[C@@H](O)[C@H](O)[C@H]3O)[C@@H](N)C[C@H]2NC(=O)[C@@H](O)CN)OC[C@]1(C)O,0.192% [at 114 µM],
CC(C)(O)/C=C1/C(=O)C(C)(C)C(=O)C(C)(C)C1(O)O[C@@H]1O[C@H](COC(=O)c2cc(O)c(O)c(O)c2)[C@@H](O)[C@H](O)[C@H]1O (stereo partly drawn),2.7% [at 30.2 µM],
COc1cc(C2OCC3C(c4ccc(OC5OC(CO)C(O)C(O)C5O)c(OC)c4)OCC23)ccc1O (stereo not drawn),-7.36%,
CC1(C)CCCC2(C)C3=C(C(=O)OC3O)C(O)CC12 (stereo not drawn),1.86% [at 114 µM],
C[C@@H]1CCC2C(C)(C)[C@H](O)CC[C@]2(C)[C@@]12Cc1c(O)cc3c(c1O2)CN(CCO)C3=O (stereo partly drawn),0.995%,
CC1OC(OC2C(O)C(C(=O)O)OC(OC3CCC4(C)C(CCC5(C)C4C=CC4=C6CC(C)(C)CC(O)C6(C)CCC45C)C3(C)C)C2OC2OCC(O)C(O)C2O)C(O)C(O)C1O (stereo not drawn),2.04% [at 30.2 µM],
